# Data reported in the supplement of paper PMC4022240.
# ± gives the standard deviation.
# T1: HaloTag-ATRX ADD domain (163-292)
# T1 chain: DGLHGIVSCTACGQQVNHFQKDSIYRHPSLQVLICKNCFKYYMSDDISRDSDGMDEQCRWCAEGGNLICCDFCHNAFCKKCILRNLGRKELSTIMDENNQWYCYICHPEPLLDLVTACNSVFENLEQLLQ
# Key:
# Test in all cases: peptide microarray binding signal (635 nm), min-max normalized on array (fraction of array maximum); higher = stronger binding
# [1] = biological target: T1, HaloTag-ATRX ADD domain (163-292)
# In short: (§1)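 An Axon GenePix 4000B scanned the arrays at 635 nm for signal and at 532 nm to catch misprints. Those arrays held histone 13-mer peptide–cellulose conjugates printed in triplicate on nitrocellulose with a Cy3 tracer, blocked overnight at 4°C and probed for 1 h at 4°C with biotin-labelled HaloTag reader fusions (10 nM to 1 μM) plus streptavidin-Alexa Fluor 647 or with rabbit histone antibodies (1:10,000 to 1:2,000) plus anti-rabbit Alexa 647. Each binding signal is a triplicate-spot mean intensity, scaled min-max within its library.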
# [2] = biological target: HaloTag-ING2 PHD (mouse Ing2 200-280)
# In short: as §1
# [3] = biological target: anti-H3K4me3 antibody ab8580
# In short: as §1
# [4] = biological target: anti-H3K9me3 antibody ab8898
# In short: as §1
# [5] = peptide region: H3 11-23, peptide modifications: H3K14ac H3R17me2s, binder concentration: 1:2,000 dilution
# [6] = peptide region: H3 11-23, peptide modifications: H3K14ac H3R17me2s, binder concentration: 1:10,000 dilution
# [7] = peptide region: H3 5-17, peptide modifications: H3S10ph H3K14me3, binder concentration: 1:2,000 dilution
# [8] = peptide region: H3 5-17, peptide modifications: H3S10ph H3K14me3, binder concentration: 1:10,000 dilution
# [9] = peptide region: H3 11-23, peptide modifications: H3K14ac H3R17me1, binder concentration: 1:2,000 dilution
# [10] = peptide region: H3 11-23, peptide modifications: H3K14ac H3R17me1, binder concentration: 1:10,000 dilution
# [11] = peptide region: H3 11-23, peptide modifications: H3K14me1, binder concentration: 1:2,000 dilution
# [12] = peptide region: H3 11-23, peptide modifications: H3K14me1, binder concentration: 1:10,000 dilution
# [13] = peptide region: H3 11-23, peptide modifications: H3K14ac H3R17me2a, binder concentration: 1:2,000 dilution
# [14] = peptide region: H3 11-23, peptide modifications: H3K14ac H3R17me2a, binder concentration: 1:10,000 dilution
binder,measurement,setting,value
TGGKAPRKQLATK [H3 11-23 T G G Kac A P Rme2s K Q L A T K],peptide microarray binding signal,"[1]; peptide region: H3 11-23, peptide modifications: H3K14ac H3R17me2s, binder concentration: 50 nM",0.00621 ± 0.00011
same,peptide microarray binding signal,"[1]; peptide region: H3 11-23, peptide modifications: H3K14ac H3R17me2s, binder concentration: 500 nM",0.0112 ± 0.00066
same,peptide microarray binding signal,"[2]; peptide region: H3 11-23, peptide modifications: H3K14ac H3R17me2s, binder concentration: 10 nM",0.0167 ± 0.00051
same,peptide microarray binding signal,"[2]; peptide region: H3 11-23, peptide modifications: H3K14ac H3R17me2s, binder concentration: 100 nM",0.02487 ± 0.00023
same,peptide microarray binding signal,[3]; [5],0.00702 ± 0.00068
same,peptide microarray binding signal,[3]; [6],0.00628 ± 0.00011
same,peptide microarray binding signal,[4]; [5],0.00362 ± 0.00034
same,peptide microarray binding signal,[4]; [6],0.00219 ± 3.5e-05
QTARKSTGGKAPR [H3 5-17 Q T A R K Sph T G G Kme3 A P R],peptide microarray binding signal,"[1]; peptide region: H3 5-17, peptide modifications: H3S10ph H3K14me3, binder concentration: 50 nM",0.005486 ± 5.1e-05
same,peptide microarray binding signal,"[1]; peptide region: H3 5-17, peptide modifications: H3S10ph H3K14me3, binder concentration: 500 nM",0.0236 ± 0.0018
same,peptide microarray binding signal,"[2]; peptide region: H3 5-17, peptide modifications: H3S10ph H3K14me3, binder concentration: 10 nM",0.0113 ± 0.0025
same,peptide microarray binding signal,"[2]; peptide region: H3 5-17, peptide modifications: H3S10ph H3K14me3, binder concentration: 100 nM",0.014 ± 0.0073
same,peptide microarray binding signal,[3]; [7],0.0516 ± 0.0021
same,peptide microarray binding signal,[3]; [8],0.0433 ± 0.025
same,peptide microarray binding signal,[4]; [7],0.132 ± 0.038
same,peptide microarray binding signal,[4]; [8],0.0759 ± 0.013
TGGKAPRKQLATK [H3 11-23 T G G Kac A P Rme K Q L A T K],peptide microarray binding signal,"[1]; peptide region: H3 11-23, peptide modifications: H3K14ac H3R17me1, binder concentration: 50 nM",0.0113 ± 0.0011
same,peptide microarray binding signal,"[1]; peptide region: H3 11-23, peptide modifications: H3K14ac H3R17me1, binder concentration: 500 nM",0.0152 ± 0.00047
same,peptide microarray binding signal,"[2]; peptide region: H3 11-23, peptide modifications: H3K14ac H3R17me1, binder concentration: 10 nM",0.0182 ± 0.0058
same,peptide microarray binding signal,"[2]; peptide region: H3 11-23, peptide modifications: H3K14ac H3R17me1, binder concentration: 100 nM",0.0339 ± 0.014
same,peptide microarray binding signal,[3]; [9],0.00517 ± 0.00077
same,peptide microarray binding signal,[3]; [10],0.00719 ± 0.0015
same,peptide microarray binding signal,[4]; [9],0.00569 ± 0.00047
same,peptide microarray binding signal,[4]; [10],0.00404 ± 0.00028
TGGKAPRKQLATK [H3 11-23 T G G Kme A P R K Q L A T K],peptide microarray binding signal,"[1]; peptide region: H3 11-23, peptide modifications: H3K14me1, binder concentration: 50 nM",0.00646 ± 0.00024
same,peptide microarray binding signal,"[1]; peptide region: H3 11-23, peptide modifications: H3K14me1, binder concentration: 500 nM",0.0181 ± 0.002
same,peptide microarray binding signal,"[2]; peptide region: H3 11-23, peptide modifications: H3K14me1, binder concentration: 10 nM",0.00567 ± 0.00017
same,peptide microarray binding signal,"[2]; peptide region: H3 11-23, peptide modifications: H3K14me1, binder concentration: 100 nM",0.0256 ± 0.0033
same,peptide microarray binding signal,[3]; [11],0.0023 ± 0.00025
same,peptide microarray binding signal,[3]; [12],0.00108
same,peptide microarray binding signal,[4]; [11],0.004 ± 0.00032
same,peptide microarray binding signal,[4]; [12],0.00346 ± 0.00012
TGGKAPRKQLATK [H3 11-23 T G G Kac A P Rme2a K Q L A T K],peptide microarray binding signal,"[1]; peptide region: H3 11-23, peptide modifications: H3K14ac H3R17me2a, binder concentration: 50 nM",0.00981 ± 0.001
same,peptide microarray binding signal,"[1]; peptide region: H3 11-23, peptide modifications: H3K14ac H3R17me2a, binder concentration: 500 nM",0.0127 ± 0.00086
same,peptide microarray binding signal,"[2]; peptide region: H3 11-23, peptide modifications: H3K14ac H3R17me2a, binder concentration: 10 nM",0.0112 ± 0.00063
same,peptide microarray binding signal,"[2]; peptide region: H3 11-23, peptide modifications: H3K14ac H3R17me2a, binder concentration: 100 nM",0.0221 ± 0.00099
same,peptide microarray binding signal,[3]; [13],0.00436 ± 0.00064
same,peptide microarray binding signal,[3]; [14],0.00445 ± 0.00022
same,peptide microarray binding signal,[4]; [13],0.00344 ± 0.00027
same,peptide microarray binding signal,[4]; [14],0.002479 ± 2.2e-05
